Assay outcomes (PubChem BioAssay)
PTK2B oligo ant = antagonists of Pyk2 self-association, primary screen, Q293 cells, FERM NanoBiT luminescence, HTS | Protein-tyrosine kinase 2-beta (Homo sapiens), Q14289 | active compounds read low | z-score (the deposit names both 25 µM and 10 µM) | 99,000 compounds, 0.83% hits | AID 1347419, 2020;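 active = Z-score of -3 or lower, scaled per plate to the spread of control and sample wells; inactive = z-score above -3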;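 also: negative z-score means lost luminescence so less FERM oligomerization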
CYP2C19 activ = human CYP2C19 activators, primary screen, biochemical, luminescence | recombinant CYP2C19, luciferin-H EGE luminescence; active compounds read high; 0 = fully inhibited enzyme, 1 = untreated enzyme | activation factor at 5 µM | 96,000 tested, under 10 active;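 active = activation factor of at least 2 at 5 µM in the primary screen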
Target sequence (P33261 whole entry, looked up): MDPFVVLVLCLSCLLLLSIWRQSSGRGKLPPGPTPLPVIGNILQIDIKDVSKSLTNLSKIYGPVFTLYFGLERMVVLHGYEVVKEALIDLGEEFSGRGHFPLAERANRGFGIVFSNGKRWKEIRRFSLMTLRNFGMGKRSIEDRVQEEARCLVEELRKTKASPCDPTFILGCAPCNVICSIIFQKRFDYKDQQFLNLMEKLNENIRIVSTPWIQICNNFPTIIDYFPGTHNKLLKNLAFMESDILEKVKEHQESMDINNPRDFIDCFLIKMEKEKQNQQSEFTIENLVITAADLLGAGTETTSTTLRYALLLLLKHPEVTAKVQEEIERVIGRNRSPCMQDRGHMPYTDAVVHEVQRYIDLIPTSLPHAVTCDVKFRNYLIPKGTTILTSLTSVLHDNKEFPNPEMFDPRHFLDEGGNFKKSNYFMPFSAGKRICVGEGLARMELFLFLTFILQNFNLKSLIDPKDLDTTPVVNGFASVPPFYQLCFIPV
CYP2C9 inhib = blockers of cytochrome P450 2C9 activity – biochemical, luminescence, ADME assay, primary screen. P11712. CYP2C9 Supersomes, luciferin-H conversion. inhibition, % at 5 µM. 96,000 compounds, 20% hits;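 active = blocking of liver enzyme CYP2C9 beyond about 50% at 5 µM, limit read from the data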
CYP2C9 act = human CYP2C9 activators, primary screen, biochemical, luminescence | activation factor at 5 µM | 96,000 compounds, 1.4% hits | recombinant CYP2C9, luciferin-H conversion; active compounds read high; factor 1 = untreated enzyme, 0 = blocked | Cytochrome P450 2C9 (Homo sapiens), P11712;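 active = activation factor of 2 or more for CYP2C9 at a 5 µM dose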
CYP2C19 inh = blockers of cytochrome P450 2C19 activity – biochemical, luminescence, ADME assay, primary screen; P33261; CYP2C19 Supersomes, luciferin-H EGE luminescence, 30 min; inhibition, % at 5 µM; 96,000 compounds, 21% hits;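 active = CYP2C19 inhibition above a set limit at 5 µM in the primary screen, cut at about 50% in these data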
Large screens that a line does not name were inactive. Shown are actives, neighbours in structure and some others; about 28% of the full set was active somewhere.

c1ccc(N2CCN(c3nnc(Cc4cccnc4)c4ccccc34)CC2)nc1	CYP2C19 inh 53
Cc1ccc(N(CC(=O)NCC2CCCO2)S(C)(=O)=O)cc1Cl (stereo not drawn)	none
Nc1c(C(=O)c2ccccc2)oc2ccccc12	CYP2C19 inh 85.3
O=C(CSc1n[nH]c(=O)n1C1CC1)Nc1cc(Cl)ccc1Oc1ccccc1	CYP2C9 inhib 83, CYP2C19 inh 59
O=C(c1ccccc1)c1nn(-c2ccc(Cl)cc2)cc1C(=O)c1cc2ccccc2oc1=O	CYP2C9 inhib 67
COc1cc(NC(=O)CSCc2cnn(-c3ccccc3)c2-n2cccc2)cc(OC)c1	none (no result: CYP2C19 activ, CYP2C9 inhib, CYP2C9 act, CYP2C19 inh)
CCOc1cc(S(=O)(=O)N2CCC(C(N)=O)CC2)ccc1F	none
Cc1cn2c(-c3ccc(Cl)cc3)nnc2s1	CYP2C19 inh 57.5 (no result: PTK2B oligo ant)
CSC1=NCCN1C(=O)c1cccc(C(F)(F)F)c1	none
Cc1ccc(NC(=O)C2C(c3ccccc3)C=CC(c3ccccc3)C2C(=O)O)cc1 (stereo not drawn)	none
CC(Cc1cccs1)NC(=O)Nc1ccc(F)cc1 (stereo not drawn)	CYP2C19 inh 86.9
Cc1cc(C)c(S(=O)(=O)c2ccccc2)c(OC(=O)c2c(Cl)cc(Cl)cc2Cl)n1	CYP2C19 inh 53
COc1ccc(-c2nn3c(-c4ccc(F)cc4)nnc3s2)cc1	none
CCCCN(CCCC)c1nc2ccccc2nc1NS(=O)(=O)c1ccc(NC(C)=O)cc1	CYP2C9 inhib 64
COc1ccc(NC(=O)COC(=O)[C@@H]2CCCN2C(=O)c2cccs2)cc1	CYP2C9 inhib 60
CCOC(=O)C1CCCN(S(=O)(=O)c2ccc(C)cc2)C1 (stereo not drawn)	none (no result: CYP2C19 activ, CYP2C9 inhib, CYP2C9 act, CYP2C19 inh)
O=C(Cc1cccs1)N(Cc1cccs1)C1(C(=O)NC2CCCCC2)CCCCC1	PTK2B oligo ant -4.5
CCc1ccc2c(CN3CCc4cc(OC)c(OC)cc4C3)cc(=O)oc2c1	none (no result: CYP2C19 activ, CYP2C9 inhib, CYP2C9 act, CYP2C19 inh)
CCCCCCOC(=O)c1ccc(OC(=O)c2cccnc2)cc1	CYP2C9 inhib 86, CYP2C19 inh 72
C=CCn1c(SCC(=O)NC2CCCC2)nc2scc(-c3ccco3)c2c1=O	CYP2C9 inhib 92, CYP2C19 inh 87
O=C(NCCc1ccccn1)C1CC(=O)N(Cc2ccccc2Cl)C1 (stereo not drawn)	CYP2C19 inh 68
Cc1cc(C)nc(Sc2c(C)nn(-c3ccccc3)c2C)n1	CYP2C19 inh 91.3
CC1CN(C2CCN(C(=O)c3ccccc3Cl)CC2)CC(C)O1 (stereo not drawn)	none
COc1ccc(CCNC(=O)CSc2nnc(-c3cccc(C)c3)o2)cc1OC	CYP2C19 inh 56.0
COc1ccc(Nc2nnc(-c3ccc(N4CCOCC4)c([N+](=O)[O-])c3)c3ccccc23)cc1	CYP2C9 inhib 53
Cn1c(C(=O)N(Cc2ccccc2)Cc2cccs2)cc2sccc21	CYP2C9 inhib 73.2
CN(C)CCOc1nc(-c2ccccc2)nc2c1oc1ccccc12	none
CC(C)CNS(=O)(=O)c1ccc(S(=O)(=O)NC2CCOC(C)(C)C2)cc1 (stereo not drawn)	none (no result: CYP2C19 activ, CYP2C9 inhib, CYP2C9 act, CYP2C19 inh)
Cc1cccc(Nc2ncccc2C(=O)NCc2cccs2)c1C	CYP2C9 inhib 57
Cc1cccc(C(=O)Oc2ccccc2C2C[C@]3(C)CC(=O)NC3N2C(=O)c2cccc(C)c2)c1 (stereo partly drawn)	CYP2C9 inhib 57
Cc1ccc(C(C(=O)NC2CCCC2)N(C(=O)CNC(=O)c2cccs2)c2cccnc2)o1 (stereo not drawn)	none (no result: CYP2C19 activ, CYP2C9 inhib, CYP2C9 act, CYP2C19 inh)
CC1CCN(c2ccc(C(=O)NCc3cccs3)cn2)CC1	none
CCOC(=O)N1CCN(C(=O)C2CCCN(S(=O)(=O)c3ccc(C)cc3)C2)CC1 (stereo not drawn)	CYP2C19 inh 53.4
O=C(COc1ccc(S(=O)(=O)NC2CCCCC2)cc1)NCCC1=CCCCC1	none (no result: CYP2C19 activ, CYP2C9 inhib, CYP2C9 act, CYP2C19 inh)
Cc1ccccc1NS(=O)(=O)c1ccc(C2CNC(=O)C2)cc1 (stereo not drawn)	CYP2C19 inh 55.8
CCOC(=O)N1CCN(C(=O)Cn2ncc3c2-c2ccccc2OC3)CC1	none (no result: PTK2B oligo ant)
Cc1nnc(-c2cnn(C)c2N)n1Cc1ccc(Cl)cc1	none
